{"source": "PubChem BioAssay AID743047", "about": "(Broad Institute, 2013)", "note": "Potency and affinity values are given separately. Unmarked numbers belong to inactive results. No rule for the calls is given here."}
{"assay": "PAX5 activity inhibitors, dose response, selectivity assay for PAX8 inhibitor project, cell-based, plate reader, dry powder samples (AID 743047)", "conditions": "cell-based PAX5 selectivity counter-screen; series mostly up to 50 µM; activity change, negative = inhibition: at the top concentration"}
{"compound": "COc1ccc(-c2cc(C(F)(F)F)nc(S(=O)(=O)CCCC(=O)Nc3cc(C)on3)n2)cc1OC", "activity change, negative = inhibition": "143% [at 26 µM]"}
{"compound": "N#C[C@H]1N[C@H](CO)[C@@H]1c1ccc(C#Cc2ccccc2F)cc1", "activity change, negative = inhibition": "44.2% [at 35 µM]"}
{"compound": "Cc1ccc(-c2csc(NC3OC(=O)c4ccccc43)n2)cc1", "note": "(centres undefined)", "activity change, negative = inhibition": "28.5%"}
{"compound": "N#C[C@H]1[C@@H](c2ccc(C#Cc3cccc(F)c3)cc2)[C@@H](CO)N1C(=O)C1CCCC1", "activity change, negative = inhibition": "-34.3% [at 35 µM]"}
{"compound": "COc1ccc(OC)c2sc(N(CCCN(C)C)C(=O)CCS(=O)(=O)c3ccccc3)nc12", "activity change, negative = inhibition": "64.7%"}
{"compound": "CN(C)CCCN(C(=O)CCOc1ccccc1)c1nc2c(F)cccc2s1", "activity change, negative = inhibition": "-13.4%"}
{"compound": "CN(C[C@H]1N[C@@H](CO)[C@@H]1c1ccc(C2=CCCC2)cc1)C(=O)c1cccc(F)c1", "activity change, negative = inhibition": "243% [at 8 µM]"}
{"compound": "CC(=O)Nc1ccc(NC(=O)c2nc(S(=O)(=O)Cc3ccccc3)ncc2Cl)cc1", "activity change, negative = inhibition": "43.2% [at 26 µM]"}
{"compound": "COc1cccc2sc(N(CCCN(C)C)C(=O)CCS(=O)(=O)c3ccccc3)nc12", "activity change, negative = inhibition": "54.8%"}
{"compound": "Cc1cc(NC(=O)CCCS(=O)(=O)c2nc(-c3cccs3)cc(C(F)(F)F)n2)no1", "activity change, negative = inhibition": "64.7% [at 26 µM]"}
{"compound": "C[C@H](CO)N1C[C@H](C)[C@@H](CN(C)Cc2ccc(-c3ccccc3)cc2)Oc2ccc(NC(=O)C3CC3)cc2CC1=O", "activity change, negative = inhibition": "-29.4% [at 35 µM]"}
{"compound": "C[C@H]1CN([C@@H](C)CO)C(=O)CCCn2nncc2CO[C@@H]1CN(C)C(=O)Nc1ccc(-c2cccs2)cc1", "activity change, negative = inhibition": "-19.7% [at 35 µM]"}
{"compound": "C[C@@H]1CN([C@H](C)CO)C(=O)CCCn2cc(nn2)CO[C@H]1CN(C)C(=O)Nc1ccc(-c2cccs2)cc1", "activity change, negative = inhibition": "7.2% [at 35 µM]"}
{"compound": "Cc1ccc2cccc(NS(=O)(=O)c3ccccc3)c2n1", "activity change, negative = inhibition": "-32.9%"}
